From PubChem BioAssay (NCATS) come the findings set out here.

Assay [1] in a line: qHTS of pediatric cancer cell lines to identify multiple opportunities for drug repurposing: Primary screen for Rh18 cells (AID 1347102). Further: nearly all actives have a fitted effect of over 65% in size. An outline of the steps:
(§1)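 Cells (500-1,000/well) rested 5 h, then received compounds for 48 h; metabolically active cells were measured by CellTiter-Glo luminescence. Final concentrations spanned up to 46 µM (MIPE, 11-point) or 0.59 nM-46 µM (NPC, 8-point) in primary screens, 11-point in follow-ups.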

Assay [2] can be described thus: qHTS of pediatric cancer cell lines to identify multiple opportunities for drug repurposing: Primary screen for OHS-50 cells (AID 1347103). Further: nearly all actives have a fitted effect of over 40% in size. The method, boiled down:
as §1
(In general: Quantitative high-throughput screening tests each substance at several concentrations.)

Assay [3] can be described thus: qHTS of pediatric cancer cell lines to identify multiple opportunities for drug repurposing: Primary screen for RD cells (AID 1347104). Further: nearly all actives have a fitted effect of over 55% in size. An outline of the steps: (§2)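 Following a 5-hour attachment period, cells at 500-1,000/well received compounds and were cultured for 48 hours. CellTiter-Glo was added and luminescence read to estimate viable, metabolically active cells.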

A short description of assay [4]: qHTS of pediatric cancer cell lines to identify multiple opportunities for drug repurposing: Primary screen for MG 63 (6-TG R) cells (AID 1347105). Further: nearly all actives have a fitted effect of over 50% in size. An outline of the steps:
as §2

A short description of assay [5]: qHTS of pediatric cancer cell lines to identify multiple opportunities for drug repurposing: Primary screen for control Hh wild type fibroblast cells (AID 1347106). Further: nearly all actives have a fitted effect of over 55% in size. An outline of the steps: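 Viability after 48 h compound treatment at 37C, 500-1,000 cells/well, read as ATP luminescence with CellTiter-Glo. Primary screens used 11-point (MIPE, 0.78 nM-46 µM) or 8-point (NPC, 0.59 nM-46 µM) final concentrations; follow-up screens used 11-point dilutions.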

The nature of assay [6]: qHTS of pediatric cancer cell lines to identify multiple opportunities for drug repurposing: Primary screen for Rh30 cells (AID 1347107). Further: nearly all actives have a fitted effect of over 75% in size. An outline of the steps:
as §1

Assay [7] in a line: qHTS of pediatric cancer cell lines to identify multiple opportunities for drug repurposing: Primary screen for Rh41 cells (AID 1347108). Further: nearly all actives have a fitted effect of over 70% in size. An outline of the steps:
as §2

Assay [8] is described as follows: qHTS of pediatric cancer cell lines to identify multiple opportunities for drug repurposing: Confirmatory screen for NB1643 cells (AID 1347109). Further: nearly all actives have a fitted effect of over 45% in size. An outline of the steps: as §1
A short description of assay [9]: qHTS of pediatric cancer cell lines to identify multiple opportunities for drug repurposing: Confirmatory screen for A673 cells (AID 1347110).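 Further: cells exposed to compound for 48 h before the viability read; nearly all actives have a fitted effect of over 65% in size.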 An outline of the steps:
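Viability was read as ATP luminescence (CellTiter-Glo) after 48 h of compound exposure at 37 C in A673 cells seeded at 500-1,000/well. Titrations reached 46 uM final, with 11 points in the confirmatory screen. Concentration-response curves were fitted directly.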

The nature of assay [10]: qHTS of pediatric cancer cell lines to identify multiple opportunities for drug repurposing: Confirmatory screen for SK-N-MC cells (AID 1347111).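 Further: cells exposed to compound for 48 h before the readout; nearly all actives have a fitted effect of over 70% in size.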 An outline of the steps:
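Seed 500-1,000 cells/well; rest 5 h at 37 degrees C. Pin-transfer compounds, 11-point titration. Incubate 48 h. Add CellTiter-Glo, 15 min RT, read luminescence.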

“And” between values parts separate entries of the source, which are not always exact repeats. Identical values can stand only once. Records with an inconclusive call do not appear. The source made the active and inactive calls. The call rests on the fitted dose curve; in most records, active means well fitted curve in the direction sought with a large enough effect; inconclusive means small, poorly fitted or top-dose-only effect, or another doubt; inactive means no such curve, though single readings can be large; an effect the other way counts as inactive or inconclusive.
Potency means the concentration at half of the fitted maximal effect.

With `COc1cccc(N(C)C(=S)Oc2ccc3c(c2)CCCC3)n1`, the Potency entry in assay [1], in assay [3], in [4], in assay [5], in [6] and in assay [7] was “inactive” each time. In assay [2], the Potency is 24.3 µM (active).

Consider `Nc1nc(=S)c2[nH]cnc2[nH]1`, for which the Potency in [1] was 13.3 µM (active); in [2] it was 872 nM (active) and 1.72 µM (active); in assay [8], 5.85 µM (active) and 4.14 µM (active); in assay [9] it was 2.61 µM (active) and 1.65 µM (active); in assay [10], 11.7 µM (active) and 7.37 µM (active). Moreover, the Potency entry in assay [4] and in [5] was “inactive” in each case.

`NC(=O)c1cccc(N)c1`: the Potency result in assay [1], in assay [2], in assay [3], in assay [4], in [5] and in assay [6] was “inactive” throughout. The Potency result in assay [7] is “inactive”.

`CC(C)C[C@H](NC(=O)[C@H](CCc1ccccc1)NC(=O)CN1CCOCC1)C(=O)N[C@@H](Cc1ccccc1)C(=O)N[C@@H](CC(C)C)C(=O)[C@@]1(C)CO1`: the Potency in assay [1] is 106 nM (active) and 264 nM (active); in assay [2], 61.7 nM (active) and 109 nM (active); in assay [3] it was 23.7 nM (active) and 41.8 nM (active); in assay [4], 42.2 nM (active) and 59 nM (active); in assay [5] it was 335 nM (active) and 264 nM (active); in assay [6], 59.6 nM (active) and 296 nM (active). In addition, the Potency in [7] is 23.7 nM (active) and 46.9 nM (active); in assay [9], 0.0522 µM (active); in assay [10], 0.0083 µM (active).

As to `CCc1cc(C(N)=S)ccn1`, the Potency result in [1], in [2], in assay [3], in assay [4], in assay [5] and in assay [6] was “inactive” each time. The Potency result in assay [7] was “inactive”.

On to `NNC(=O)c1ccncc1`, for which the Potency result in assay [1], in [2], in [3], in [4], in [5] and in assay [6] was “inactive” throughout. Also, in assay [7], the Potency result is “inactive”.

Regarding `COc1cc2nc(N3CCCN(C)CC3)nc(NC3CCN(Cc4ccccc4)CC3)c2cc1OC`, the Potency in assay [1] was 9.35 µM (active); in assay [2], 8.63 µM (active); in assay [3] it was 8.33 µM (active); in [4], 9.35 µM (active); in assay [5] it was 16.6 µM (active); in assay [7], 18.7 µM (active). The figures for the Potency in assay [8], in assay [9] and in assay [10] were 20.8 µM (active), 7.37 µM (active) and 3.69 µM (active), respectively.

Take `CC1CC2C3CCC4=CC(=O)C=C[C@]4(C)[C@@]3(F)[C@@H](O)C[C@]2(C)[C@@]1(O)C(=O)CO` (stereo partly specified): the Potency entry in assay [2] and in assay [10] was “inactive” throughout. The Potency in assay [9] is 2.93 µM (active).

In the case of `CC(C)(C)NC(=O)[C@H]1CC[C@H]2[C@@H]3CC[C@H]4NC(=O)C=C[C@]4(C)[C@H]3CC[C@]12C`, in assay [2], the Potency is 12.2 µM (active).

With `O[C@@H](CNC[C@H](O)[C@H]1CCc2cc(F)ccc2O1)[C@@H]1CCc2cc(F)ccc2O1`, the Potency in assay [3] is 33.2 µM (active). Further, the Potency result in assay [5] and in assay [6] was “inactive” in each case.

Regarding `C[C@@H](NCCCc1cccc(C(F)(F)F)c1)c1cccc2ccccc12`, the Potency result in assay [1], in assay [4], in assay [5], in assay [6] and in assay [7] was “inactive” in each case.

For `Nc1nc(F)nc2c1ncn2[C@@H]1O[C@H](CO)[C@@H](O)[C@@H]1O`, the Potency is 55 nM (active) and 485 nM (active) in [2]; 0.833 µM (active) in assay [3]; 42.2 nM (active) and 590 nM (active) in [4]; 1.48 µM (active) in [7]; 0.465 µM (active) in assay [8]; 1.85 µM (active) in assay [9]. The Potency in assay [10] was 0.465 µM (active). The Potency result in [5] and in assay [6] was “inactive” throughout.

Take `CC(=O)[C@H]1CC[C@H]2[C@@H]3CCC4=CC(=O)CC[C@]4(C)[C@H]3CC[C@]12C`: the results for the Potency in [2] and in assay [4] were 19.3 µM (active) and 11.8 µM (active), respectively. Besides, the Potency entry in assay [5] was “inactive”.

As for `Nc1nc(N)c2nc(CNc3ccc(C(=O)NC(CCC(=O)O)C(=O)O)cc3)cnc2n1` (stereo unspecified), the Potency entry in assay [1], in assay [4], in assay [6], in assay [7] and in assay [8] was “inactive” throughout. The Potency was 1.04 µM (active) in [9] and 0.329 µM (active) in [10].

Take `COc1cc2c(Nc3ccc(Br)cc3F)ncnc2cc1OCC1CCN(C)CC1`: the Potency entry in assay [5], in assay [6], in [8] and in [10] was “inactive” throughout.

As to `Nc1nc(N)nc(-c2cc(Cl)ccc2Cl)n1`, the Potency result in assay [1], in assay [3], in [4], in [5], in assay [6] and in assay [7] was “inactive” throughout. Besides, the Potency in assay [9] was 26.9 µM (active); in assay [10] it was 1.17 µM (active).

In the case of `CC(C)Cn1cnc2c(N)nc3ccccc3c21`, the Potency result in assay [1], in assay [4], in assay [5] and in assay [6] was “inactive” in each case.

Regarding `COc1cc2ncnc(Nc3cccc(Cl)c3)c2cc1OC`, the Potency in assay [2] was 24.3 µM (active). Further, the Potency result in [5] and in [6] was “inactive” each time.

As to `CCOC(=O)[C@H](CCc1ccccc1)N[C@H]1CS[C@H](c2cccs2)CN(CC(=O)O)C1=O`, the Potency result in assay [5], in assay [6] and in assay [8] was “inactive” throughout. Besides, the Potency in assay [9] is 10.4 µM (active); in [10], 9.27 µM (active).

`Cc1c(-c2ccc(O)cc2)n(Cc2ccc(OCCN3CCCCCC3)cc2)c2ccc(O)cc12`: the Potency result in assay [1], in assay [3], in [5], in [6] and in [7] was “inactive” throughout.

Turning to `NC(N)=NC(N)=NCCc1ccccc1`, the Potency entry in [1], in assay [4], in [5] and in assay [6] was “inactive” in each case.

As for `COC(=O)Nc1nc2ccc(S(=O)c3ccccc3)cc2[nH]1` (stereo unspecified), the Potency in assay [2] is 1.1 µM (active) and 24.3 µM (active); in [4], 668 nM (active) and 14.8 µM (active); in assay [8] it was 1.85 µM (active); in assay [9] it was 1.17 µM (active); in assay [10], 1.47 µM (active). In addition, the Potency result in assay [5] and in assay [6] was “inactive” each time.

`CS(=O)(=O)c1ccc([C@@H](O)[C@@H](CO)NC(=O)C(Cl)Cl)cc1`: the Potency result in [1], in assay [3], in assay [4], in assay [5], in assay [6] and in assay [7] was “inactive” in each case. The Potency result in [9] is “inactive”.

For `CCC(=O)O[C@]1(C(=O)CCl)[C@@H](C)C[C@H]2[C@@H]3CCC4=CC(=O)C=C[C@]4(C)[C@@]3(F)[C@@H](O)C[C@@]21C`, the Potency result in [1], in assay [3], in assay [4], in [5], in assay [6] and in assay [7] was “inactive” each time. The Potency result in assay [8] and in [10] was “inactive” each time. Also, the Potency in assay [9] was 20.8 µM (active).

Consider `CCCCOc1ccc(CC(=O)NO)cc1`, for which the Potency in assay [3] was 15 µM (active) and 26.4 µM (active). Further, the Potency result in [4], in assay [5], in assay [6], in assay [8], in assay [9] and in [10] was “inactive” throughout.

`CNS(=O)(=O)CCc1ccc2[nH]cc(C3CCN(C)CC3)c2c1`: the Potency result in assay [1], in assay [6], in assay [7] and in assay [8] was “inactive” in each case. The results for the Potency in assay [9] and in [10] were 3.69 µM (active) and 4.14 µM (active), respectively.

As for `CC(C)NCC(O)c1ccc(NS(C)(=O)=O)cc1` (stereo unspecified), the Potency entry in assay [1], in assay [3], in [4], in assay [5], in assay [6] and in [8] was “inactive” each time. Also, the Potency entry in [9] and in assay [10] was “inactive” each time.

For the compound `Cc1ccc(S(=O)(=O)N[C@@H](Cc2ccccc2)C(=O)CCl)cc1`, the Potency is 19.3 µM (active) in assay [2], 26.4 µM (active) in assay [3], 29.6 µM (active) in assay [4] and 18.7 µM (active) in assay [7]. The Potency result in assay [5] is “inactive”.
